The other results are listed elsewhere or left out. The hit rate among all sequences tested is not known here.
B1: FS-2877 (peptide)
chain: CAPSKRGNSTAGNASASA
B2: HC2298 (peptide)
chain: CADTEVVTSTAGNASASA
B3: FS-2829 (peptide)
chain: CARTKRHRSTAGNASASA
B4: FS-2613 (peptide)
chain: CARTKRSWVWAGNASASA
B5: FS-2385 (peptide)
chain: CARTRRSWVWAGNASASA
B6: FS-2827 (peptide)
chain: CARTKRFSHTAGNASASA
B7: FS-2468 (peptide)
chain: CARTRRISQTAGNASASA
B8: FS-3108 (peptide)
chain: CARTKRSSTTAGNASASA
B9: FS-2880 (peptide)
chain: CARACRGVTTAGNASASA
B10: FS-2828 (peptide)
chain: CARTKRGWMWAGNASASA
B11: FS-1841 (peptide)
chain: CARTKKSSVQAGNASASA
B12: HC1678 (peptide)
chain: CATEECSQHLAGNASASA
B13: HC97 (peptide)
chain: CAVVCYSMSYAGNASASA
B14: HC128 (peptide)
chain: CAEVVMSTWVAGNASASA
B15: FS-920 (peptide)
chain: CATPEDFVRSAGNASASA
B16: FS-1090 (peptide)
chain: CASRYRFVRSAGNASASA
B17: FS-772 (peptide)
chain: CAFRIRTIRSAGNASASA
B18: FS-1089 (peptide)
chain: CASRYRFIRSAGNASASA
B19: HC1987 (peptide)
chain: CAFVCCSMSYAGNASASA
B20: HC2245 (peptide)
chain: CAEVVTSTWLAGNASASA
B21: HC1014 (peptide)
chain: CAEMEECSQHAGNASASA
B22: FS-2742 (peptide)
chain: CARPRREAPFAGNASASA
B23: FS-2744 (peptide)
chain: CARPRRMTPFAGNASASA
B24: HC1228 (peptide)
chain: CAPPCKPLLRAGNASASA
B25: HC2197 (peptide)
chain: CAEVSTSTWVAGNASASA
B26: HC1868 (peptide)
chain: CATTWCSGSWAGNASASA
B27: HC2056 (peptide)
chain: CAVVCCSGSYAGNASASA
B28: FS-935 (peptide)
chain: CAKKGRNRRTAGNASASA
B29: FS-134 (peptide)
chain: CALNGRCRRTAGNASASA
B30: FS-353 (peptide)
chain: CALNGREHRSAGNASASA
B31: FS-894 (peptide)
chain: CAVTSRSFRTAGNASASA
B32: FS-41 (peptide)
chain: CAKKGRGKRTAGNASASA
B33: FS-1241 (peptide)
chain: CAPKGRGKRRAGNASASA
B34: HC479 (peptide)
chain: CAEHRLEAACAGNASASA
B35: HC1759 (peptide)
chain: CAMEECSQPLAGNASASA
B36: HC2129 (peptide)
chain: CAEYVVCCSMAGNASASA
B37: HC2527 (peptide)
chain: CASTPCSFHLAGNASASA
B38: HC996 (peptide)
chain: CAAAYCLSTGAGNASASA
B39: HC1192 (peptide)
chain: CANAYTTGPCAGNASASA
B40: HC1757 (peptide)
chain: CAMEECSQSLAGNASASA
B41: FS-133 (peptide)
chain: CAHRCRHKRWAGNASASA
B42: FS-830 (peptide)
chain: CAMRSRNGRWAGNASASA
B43: FS-1421 (peptide)
chain: CATAKREKRWAGNASASA
B44: FS-3242 (peptide)
chain: CARAQRFWSWAGNASASA

Target: furin, P09958
Sequence (P09958 whole entry): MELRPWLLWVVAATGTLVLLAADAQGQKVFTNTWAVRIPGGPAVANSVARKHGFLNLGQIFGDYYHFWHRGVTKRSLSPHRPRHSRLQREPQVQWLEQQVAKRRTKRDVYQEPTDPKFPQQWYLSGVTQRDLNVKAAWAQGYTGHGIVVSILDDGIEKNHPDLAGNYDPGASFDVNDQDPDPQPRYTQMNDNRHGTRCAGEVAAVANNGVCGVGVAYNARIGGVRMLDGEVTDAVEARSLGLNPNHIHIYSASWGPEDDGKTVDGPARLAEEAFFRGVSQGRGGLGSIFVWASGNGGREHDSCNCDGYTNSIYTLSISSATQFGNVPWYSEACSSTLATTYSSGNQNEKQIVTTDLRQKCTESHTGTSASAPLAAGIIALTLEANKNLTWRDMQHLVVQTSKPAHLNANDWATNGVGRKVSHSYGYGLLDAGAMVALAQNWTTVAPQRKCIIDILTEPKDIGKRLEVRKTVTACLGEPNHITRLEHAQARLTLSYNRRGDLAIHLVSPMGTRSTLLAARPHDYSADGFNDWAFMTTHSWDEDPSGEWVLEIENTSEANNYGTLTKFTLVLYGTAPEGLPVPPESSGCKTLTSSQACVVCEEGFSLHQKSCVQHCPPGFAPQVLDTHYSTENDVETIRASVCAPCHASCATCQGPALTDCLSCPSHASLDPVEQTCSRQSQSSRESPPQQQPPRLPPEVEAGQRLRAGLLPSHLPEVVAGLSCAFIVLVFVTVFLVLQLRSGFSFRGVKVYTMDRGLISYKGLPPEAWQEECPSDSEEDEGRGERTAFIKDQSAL
Assay: furin cleavage Z-score vs untreated control; higher = more cleavage, active = 3.5 or more, inactive = 1 or less, 8 variable residues between constant flanks
Method in brief: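 Reactions of 0.01 ml ran for 7.5, 15 or 30 min in 50 mM HEPES pH 7.5 with CaCl2 and NaCl, at 1:10 enzyme:substrate. In them, purified furin acted on bead-held 8-mer peptides fused to a cDNA oligonucleotide. The cleavage Z-score was obtained by lowess-adjusting log sequencing counts of released DNA against furin-free reactions and scaling by median absolute deviation.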

Row | Sequence | furin cleavage Z-score (7.5 min) | furin cleavage Z-score (15 min) | furin cleavage Z-score (30 min)
1 | B1 | -0.745 (inactive) | -0.0005 (inactive) | 0.164 (inactive)
2 | B2 | -0.856 (inactive) | -0.105 (inactive) | -0.202 (inactive)
3 | B3 | 2.1 | 4.17 (active) | 5.45 (active)
4 | B4 | 2.5 | 3.65 (active) | 6.25 (active)
5 | B5 | 0.299 (inactive) | -0.875 (inactive) | 3.19
6 | B6 | 1.99 | 3.53 (active) | 5.48 (active)
7 | B7 | -0.0765 (inactive) | 0.134 (inactive) | 0.486 (inactive)
8 | B8 | 6.96 (active) | 8.23 (active) | 7.55 (active)
9 | B9 | 0.00727 (inactive) | -0.299 (inactive) | 0.871 (inactive)
10 | B10 | -0.833 (inactive) | 1.19 | 3.46
11 | B11 | 0.0621 (inactive) | -0.697 (inactive) | -0.462 (inactive)
12 | B12 | -0.115 (inactive) | 0.32 (inactive) | 0.469 (inactive)
13 | B13 | -0.487 (inactive) | -0.359 (inactive) | 1.4
14 | B14 | -0.73 (inactive) | -0.446 (inactive) | -0.0354 (inactive)
15 | B15 | -0.0484 (inactive) | -0.138 (inactive) | -0.221 (inactive)
16 | B16 | 10.3 (active) | 8.88 (active) | 7.53 (active)
17 | B17 | 12.7 (active) | 13.4 (active) | 9.8 (active)
18 | B18 | 9.42 (active) | 10.5 (active) | 7.95 (active)
19 | B19 | 1.81 | -0.389 (inactive) | -0.812 (inactive)
20 | B20 | 0.791 (inactive) | 0.0846 (inactive) | 0.0471 (inactive)
21 | B21 | -0.42 (inactive) | 0.366 (inactive) | 1.51
22 | B22 | 9.78 (active) | 10.3 (active) | 8.49 (active)

Row | Sequence | furin cleavage Z-score (7.5 min) | furin cleavage Z-score (15 min) | furin cleavage Z-score (30 min)
23 | B23 | 2.59 | 4.44 (active) | 4.82 (active)
24 | B24 | 0.659 (inactive) | 0.392 (inactive) | 0.118 (inactive)
25 | B25 | -0.613 (inactive) | 0.268 (inactive) | -1.55 (inactive)
26 | B26 | -0.625 (inactive) | -0.0771 (inactive) | -0.259 (inactive)
27 | B27 | -1.92 (inactive) | -0.697 (inactive) | -1.32 (inactive)
28 | B28 | 9.29 (active) | 8.34 (active) | 7.42 (active)
29 | B29 | 6.57 (active) | 6.93 (active) | 8.18 (active)
30 | B30 | 0.641 (inactive) | -0.584 (inactive) | -0.522 (inactive)
31 | B31 | 1.05 | -0.0745 (inactive) | -0.661 (inactive)
32 | B32 | 6.83 (active) | 9.38 (active) | 6.62 (active)
33 | B33 | 3.48 | 3.42 | 4.16 (active)
34 | B34 | 1.04 | -1.24 (inactive) | -0.381 (inactive)
35 | B35 | 1.51 | 1.8 | 0.466 (inactive)
36 | B36 | -0.0811 (inactive) | -0.535 (inactive) | -0.778 (inactive)
37 | B37 | -0.634 (inactive) | 0.268 (inactive) | 1.39
38 | B38 | 0.288 (inactive) | 0.367 (inactive) | -0.487 (inactive)
39 | B39 | 0.653 (inactive) | 0.298 (inactive) | 0.115 (inactive)
40 | B40 | 0.758 (inactive) | -0.436 (inactive) | 0.392 (inactive)
41 | B41 | 5.93 (active) | 10.1 (active) | 8.03 (active)
42 | B42 | 0.613 (inactive) | 0.727 (inactive) | 2.67
43 | B43 | 7.45 (active) | 10.5 (active) | 8.76 (active)
44 | B44 | -0.658 (inactive) | -0.187 (inactive) | -0.233 (inactive)

Source: the supplement of paper PMC3545927
